Bioassay records: PubChem BioAssay, National Center for Advancing Translational Sciences (NCATS)
BLM helicase inh = qHTS Assay for Inhibitors of Bloom's syndrome helicase (BLM); recombinant BLM DNA unwinding, fluorescence dequenching; Potency, µM (top dose mostly 56.1 µM), usual class: inhibitors; hit rate 0.2% among 350,000; AID 2528, 2010; also: nearly all actives have a fitted effect of over 35% in size
RECQ1 inh = qHTS Assay for Inhibitors of RecQ-Like Dna Helicase 1 (RECQ1); hit rate 0.54% among 240,000; AID 2549, 2010; RECQ1 DNA unwinding, red fluorescence kinetic read; Potency, µM (doses to about 57.3 µM), usual class: inhibitors; ATP-dependent DNA helicase Q1 (Homo sapiens), P46063; also: nearly all actives have a fitted effect of over 30% in size
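50 nM RECQ1T1 preincubated 15 min with compound in Tris pH 8.0 buffer with MgCl2, DTT, Tween-20 and 2.5 ug/ml poly(dI-dC); started with 200 nM TAMRA/BHQ-2 forked duplex and 2 mM ATP. Unwinding read as fluorescence (525/598 nm), two reads 2 h apart.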
TexasRed fluor = Total Fluorescence Counterscreen for Inhibitors of the Interaction of Thyroid Hormone Receptor and Steroid Receptor Coregulator 2 | TRb/SRC2 Texas Red total fluorescence interference | hit rate 0.29% among 280,000 | Potency, µM (top dose mostly 106 µM); active = well fitted curve in either direction with a large enough effect; inconclusive = small, poorly fitted or top-dose-only effect
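Flags fluorescent or light-absorbing compounds by total fluorescence, S + 2P, at 555 nm excitation and 632 nm emission. Mixture: 20 nM Texas Red SRC2 peptide, 0.6 uM human TRb LBD, 1 uM T3, 5% DMSO; compound exposure 5 h at ambient temperature.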
TRb SRC2 PPI = qHTS for Inhibitors of the Interaction of Thyroid Hormone Receptor and Steroid Receptor Coregulator 2; Thyroid hormone receptor beta (Homo sapiens), P10828; Potency, µM (highest dose often 106 µM), actives largely listed as inhibitors; TRbeta-SRC2 peptide binding, fluorescence polarization; receptor liganded with 1 µM T3; hit rate 0.065% among 280,000; also: nearly all actives have a fitted effect of over 50% in size
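Compounds were added to 0.6 uM TRb ligand-binding domain and 20 nM Texas Red-labeled SRC2 peptide in Tris buffer containing 1 uM T3, incubated 5 hr at ambient temperature, then read by fluorescence polarization.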
GoLoco inh red = qHTS Assay for Inhibitors of RGS12 GoLoco Motif Activity (Red Fluorophore); Potency, µM (series often up to 61.6 µM), usual class: inhibitors; Guanine nucleotide-binding protein G(i) subunit alpha-1 (Homo sapiens), P63096; Gai1:RGS12 GoLoco peptide FP, rhodamine, 10 min; hit rate 0.44% among 230,000; AID 880, 2007; active = well fitted inhibition curve with a large enough effect, not every such curve was filed as active; inactive = no such curve, though single readings can be large or run the other way; also: nearly all actives have a fitted effect of over 30% in size
Target sequence (P63096 whole entry, looked up): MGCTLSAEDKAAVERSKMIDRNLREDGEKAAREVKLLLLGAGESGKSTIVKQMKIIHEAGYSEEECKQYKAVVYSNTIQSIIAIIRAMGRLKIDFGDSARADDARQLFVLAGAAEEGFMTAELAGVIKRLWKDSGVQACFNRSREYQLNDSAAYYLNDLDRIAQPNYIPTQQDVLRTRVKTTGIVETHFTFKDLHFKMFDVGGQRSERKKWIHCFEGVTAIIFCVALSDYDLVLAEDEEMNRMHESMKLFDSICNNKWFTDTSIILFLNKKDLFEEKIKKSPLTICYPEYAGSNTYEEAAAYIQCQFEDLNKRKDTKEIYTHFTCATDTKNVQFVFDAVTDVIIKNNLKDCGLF
ERG Ets-DNA blk = qHTS for Small Molecule Inhibitors of the ERG Ets/DNA interaction; Transcriptional regulator ERG (Homo sapiens), P11308; fluorescence polarization, His-ERG Ets domain / labelled DNA; Potency, µM (top dose mostly 76.9 µM), most hits filed as inhibitors; hit rate 0.028% among 370,000; active = well fitted inhibition curve with a large enough effect in the polarisation, with a control signal flat; inconclusive = small, poorly fitted or top-dose-only effect, or effect the other way, or a change in a side signal; inactive = no such curve, though single readings can be large or run the other way; the % refers to the polarisation;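 also: polarization taken with two DNA probes labelled with fluorescein and Texas red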
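His-tagged ERG Ets domain (1 uM in the protein solution; 300mM KCl, 50mM Tris-HCl, 1mM EDTA, 1mM DTT, pH 7.5) received compound, then a probe mix of 5 nM fluorescein-DNA and 100nM Texas-615-DNA. Fluorescence polarization was read for both dyes.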
A number is an active result; - = inactive; ? = inconclusive; . = not tested or not shown; ! = not active in a repeat; [ ] = another dose, or the depositor's remark. Only some compounds are listed: those with a hit (about 0.71% of all), similar ones and a draw of the others. Unless noted, calls follow the shape of the dose curve; as a rule, active = well fitted curve in the direction sought with a large enough effect; inconclusive = small, poorly fitted or top-dose-only effect, or another doubt; inactive = no such curve, though single readings can be large; an effect the other way counts as inactive or inconclusive.

SMILES | BLM helicase inh | RECQ1 inh | TexasRed fluor | TRb SRC2 PPI | GoLoco inh red | ERG Ets-DNA blk
CCOC(=O)COc1cc(-c2nn(C)c(OC(F)F)c2Cl)c(F)cc1Cl | . | . | - | - | . | .
CC[N+](C)(CC)CCCOC(=O)C(O)(c1ccccc1)C1CCCCC1 (stereo not drawn) | - | - | - | - | 6.3µM | -
ClC1=C(Cl)C2(Cl)C3C4OC4C(Cl)C3C1(Cl)C2(Cl)Cl (stereo not drawn) | . | . | - | - | . | .
CCOS(C)(=O)=O | . | - | - | - | 22µM | -
CCn1nc(-c2ccccc2)nc2c(=O)n(C)c(=O)nc1-2 | 1.4µM | - | - | ? | - | -
CCCCC(CC)COC(=O)CCCCC(=O)OCC(CC)CCCC (stereo not drawn) | . | - | - | - | - | 28µM
C/C(=N\Nc1ccccc1)c1c(O)n(Cc2ccccc2)c(=O)[nH]c1=O | - | - | 0.071µM[quencher] | - | - | -
O=C1NC(=O)N(Cc2ccco2)C(=O)/C1=C/C=C/c1ccco1 | - | 10µM | - | - | - | -
Cc1cccc(N2C(=O)NC(=O)/C(=C\c3cccn3-c3ccc(Cl)cc3)C2=O)c1 | - | 32µM | - | - | - | -
COC[C@H](C)N(C(=O)CCl)c1c(C)csc1C | . | . | - | - | . | .
OCCNc1c2c(nc3ccccc13)CCCC2 | - | - | - | - | - | -
CNC(=O)Oc1ccc(N(C)C)c(C)c1 | . | . | - | - | . | .
CCCCn1c(O)c(/C=N/NC(=O)c2ccncc2)c(=O)[nH]c1=S | - | ? | - | - | - | -
CN1CCN(c2ccc(/C=C3\C(=O)NC(=S)N(c4cccc(Br)c4)C3=O)o2)CC1 | - | 14µM | - | - | - | -
O=C1C=CC(=O)C=C1 | . | ? | - | - | 1.8µM! | -
[Cd+2].[Cl-].[Cl-] | . | 35µM | . | . | - | .
COc1cc(N2CCOCC2)ccc1/C=C1\C(=O)NC(=O)N(Cc2cccs2)C1=O | - | - | - | - | - | -
O=C1NC(=O)N(Cc2ccccc2)C(=O)/C1=C\C=C\c1ccco1 | ? | ? | - | - | - | ?
CN1CC(CO)=C[C@H]2c3cccc4[nH]cc(c34)C[C@H]21 | - | - | - | - | 13µM | .
CCCCC/C=C\C/C=C\C/C=C\C/C=C\CCCC(=O)N(Cc1ccc(O)c(Cl)c1)Cc1ccc(O)c(Cl)c1 | 32µM | - | - | - | 40µM | .
CCOC(C(=O)OCCC[N+](C)(CC)CC)(c1ccccc1)c1ccccc1 | - | - | - | - | - | .
C[n+]1c2ccccc2nc2ccc(NCCO)cc21 | 18µM | . | . | . | . | 7.9µM
CNc1ccc2nc3ccccc3[n+](C)c2c1 | 18µM | . | . | . | . | 5µM
O=C1C(=O)c2cccc3cccc1c23 | - | - | - | - | - | -
CCC[CH2][Sn]([CH2]CCC)([O]C(C)=O)[O]C(C)=O | . | . | - | - | . | .
SMILES | BLM helicase inh | RECQ1 inh | TexasRed fluor | TRb SRC2 PPI | GoLoco inh red | ERG Ets-DNA blk
CNC(=O)OCc1n(C)cc[n+]1C | - | - | - | - | 1.8µM | -
CC(C)OC(=O)C(O)(c1ccc(Br)cc1)c1ccc(Br)cc1 | . | . | - | - | . | .
O=c1c2ccccc2[se]n1-c1ccccc1 | - | - | - | - | 2.8µM! | -
Cc1ccc(C=C2C(Cl)=C(Cl)C(Cl)=C2Cl)cc1 | - | 10µM | - | - | - | -
Cc1ccc(N2C(=O)NC(=O)/C(=C\C=C\c3ccco3)C2=O)cc1 | - | ? | - | - | - | -
C[n+]1c2cc(N)ccc2cc2ccc(N)cc21 | - | - | - | - | - | 35µM
COc1ccc(-c2nc3ccccc3c(=O)n2-c2ccc(OC)cc2)cc1 | - | - | - | - | - | -
COc1ccc(CN2C(=O)NC(=O)/C(=C/c3ccc([N+](=O)[O-])o3)C2=O)cc1 | ? | 10µM | ? | ? | - | .
Cc1cccc(N2C(=O)NC(=O)/C(=C\C=C\c3ccco3)C2=O)c1 | - | 22µM | - | - | - | -
Cc1nn(-c2cc(NS(C)(=O)=O)c(Cl)cc2Cl)c(=O)n1C(F)F | . | . | - | - | . | .
CCNc1nc(Cl)nc(NC(C)(C)C#N)n1 | . | . | - | - | . | .
COC(=O)N(C(=O)N1COC2(C(=O)OC)Cc3cc(Cl)ccc3C2=N1)c1ccc(OC(F)(F)F)cc1 (stereo not drawn) | . | . | - | - | . | .
Cc1ccc(N2C(=O)NC(=O)/C(=C\C=C\c3ccco3)C2=O)cc1C | - | 28µM | - | - | - | -
O=C1NC(=S)N(c2ccc(F)cc2)C(=O)/C1=C\c1ccoc1 | - | 32µM | - | - | - | -
COc1cc(N2CCOCC2)ccc1C=C1C(=O)NC(=O)NC1=O | - | - | 32µM[quencher] | - | - | -
O=[N+]([O-])c1ccc(Oc2ccc(Cl)cc2Cl)cc1 | . | . | - | - | . | .
CN1C[C@H](CO)C[C@@H]2c3cccc4[nH]cc(c34)C[C@H]21 | - | . | . | . | . | -
[Cl][Sn]([c]1ccccc1)([c]1ccccc1)[c]1ccccc1 | . | . | - | - | . | .
CCOC(=O)c1ccc(N=Cc2c(O)n(-c3ccc(OC)cc3)c(=S)[nH]c2=O)cc1 | - | - | - | - | - | -
Cc1ccc(OCCn2cccc2/C=C2/C(=O)NC(=O)N(Cc3ccco3)C2=O)cc1 | - | ? | - | - | - | -
CN(C)c1ccc(/C=C/C=C2/C(=O)NC(=O)N(c3ccccc3)C2=O)cc1 | - | - | 3.2µM[fluorescent] | ? | - | -
Cc1cc(/C=C2\C(=O)NC(=O)N(Cc3ccccc3Cl)C2=O)c(C)n1-c1ccc(C(=O)O)cc1 | - | ? | - | - | - | -
CO/N=C(/C(=O)OC)c1ccccc1COc1ccccc1C | . | . | - | - | . | .
Nc1ccc2ccccc2c1 | . | - | - | - | - | -
CN1CC=C2C(C#N)=C(N)C(C#N)(C#N)C(c3ccncc3)C2C1 (stereo not drawn) | - | - | - | - | 25µM | -
SMILES | BLM helicase inh | RECQ1 inh | TexasRed fluor | TRb SRC2 PPI | GoLoco inh red | ERG Ets-DNA blk
CCOc1ccc(-c2nc3cc(NC(=O)COc4cccc(C)c4)ccc3o2)cc1 | - | . | 14µM[quencher] | ? | . | -
CCc1ccc(N2C(=O)NC(=O)/C(=C\c3cccn3CCOc3ccc(C(C)C)cc3)C2=O)cc1 | - | 25µM | - | - | - | -
Cc1cc(/C=C2\C(=O)NC(=O)N(Cc3ccccc3)C2=O)c(C)n1-c1ccc(Cl)c(C(=O)O)c1 | - | 35µM | - | - | - | -
CCOC(=O)c1c(NS(=O)(=O)c2ccccc2)n(CCCOC)c2nc3ccccc3nc12 | 5.6µM | - | - | ? | - | -
Cc1ccc(O)cc1 | - | - | - | - | - | .
CC(Oc1ccc(Cl)cc1Cl)C(=O)O (stereo not drawn) | . | . | - | - | . | .
Cc1ccc(-n2c(C)cc(/C=C3/C(=O)NC(=O)N(Cc4ccco4)C3=O)c2C)cc1 | - | ? | - | - | - | -
Cc1cc(/C=C2\C(=O)NC(=O)N(Cc3ccco3)C2=O)c(C)n1-c1ccc(O)cc1 | 25µM | - | - | - | - | -
